# HT1080 IDH1KD tx = kills HT-1080 cells with IDH1 knockdown; AID 686971; 360,000 compounds, 2% hits; HT-1080 IDH1 knockdown viability, ATP luminescence, 48 h; Potency, µM (top dose mostly 46.1 µM), without a hit: at the top dose activity, negative = toxicity, usual class: cytotoxic;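 further: potency means the concentration at half of the fitted maximal effect; 0% = DMSO wells and -100% = cell-free medium wells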
#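 CellTiter-Glo luminescence after 48 h compound exposure at 37 degrees C of IDH1-knockdown HT-1080 cells in 5% FBS RPMI. %Activity scaled between DMSO wells and cell-free media wells, with curves fitted and assigned curve classes.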
# HT1080-NT tox = kills 2HG-producing HT-1080-NT fibrosarcoma cells | HT-1080-NT fibrosarcoma viability, CellTiter-Glo ATP luminescence, 48 h | 360,000 compounds, 1.6% hits | AID 686970 | Potency, µM (series often up to 46.1 µM), inactives show at the highest dose activity, negative = less viability, usual class: cytotoxic;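 further: NT is the 2HG producing partner of a matched IDH1 knockdown line; potency means the concentration at half of the fitted maximal effect; 0% = DMSO-treated cells and -100% = media-only wells without cells; nearly all actives have a fitted effect of over 55% in size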
#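 Luminescent CellTiter-Glo readout after 48 hours of compound exposure at 37 degrees C defined viability of HT-1080-NT cells. Activity was normalized to DMSO wells and cell-free media wells; concentration-response curves were fitted and assigned curve classes.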
# TDP1 cell noCPT = qHTS for Inhibitors of human tyrosyl-DNA phosphodiesterase 1 (TDP1): qHTS in cells in absence of CPT | DT40 Tdp1-/- hTDP1 cells, no CPT, ATP luminescence, 48 h | Potency, µM (top dose mostly 46.2 µM), without a hit: top-dose activity change, negative = growth inhibition, most hits filed as inhibitors | 420,000 compounds, 15% hits; further: potency means the concentration at half of the fitted maximal effect; nearly all actives have a fitted effect of over 55% in size
#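 Camptothecin absent (DMSO only). Human TDP1-complemented DT40 knockout cells, 400 cells/well, 37 °C for minimum 48 hr; ATP measured via CellTiter-Glo, 30 min dark incubation, luminescence.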
# IL-1B inflam inh = blocks inflammasome-driven IL-1 beta release. THP-1 LPS/ATP IL-1B secretion, AlphaLISA, 16 h; hits give low values. activity change, % at 57.5 µM. 360,000 compounds, 4.7% hits; in the data active means activity change below about -50%; inconclusive means mostly about -30% to -49%
#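 THP-1 cells pretreated 1 hr with compounds (up to 57.5 uM final), then stimulated with LPS (250 ng/mL final) plus ATP (1.25 mM final); secreted IL-1B measured by AlphaLISA after 16 hr, decreased signal indicating inhibition.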
# ELG1 repair inh = ELG1-dependent DNA repair inhibition. HEK293T ELG1-luciferase reporter, luminescence, 16 h; DNA damage induced by 5-fluorouridine. Potency, µM (titrated, usually from 46.1 µM), for the others: at the top dose activity change, negative = inhibition, hits mostly inhibitors. 330,000 compounds, 2.3% hits. AID 504467; further: potency means the concentration at half of the fitted maximal effect; nearly all actives have a fitted effect of over 55% in size
#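 Luminescence from the luciferase reporter, measured 30 min after ONE-Glo reagent at room temperature, was the read-out. Beforehand, 2,000 cells per well were exposed for 16 hr at 37 °C to 5-fluorouridine together with compound or vehicle.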
# DT40 TDP1 CPT = DT40-hTDP1 cell growth loss with CPT | chicken DT40 Tdp1-/-;hTDP1 cells + 20 nM CPT, ATP luminescence, 48 h | Potency, µM (top dose mostly 46.2 µM), for inactives: at the highest dose activity change, negative = growth inhibition, usual class: inhibitors | 420,000 compounds, 12% hits; further: potency means the concentration at half of the fitted maximal effect; nearly all actives have a fitted effect of over 55% in size
#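 Chicken DT40 Tdp1-/- cells stably complemented with human TDP1 were seeded at 400 cells/well in medium containing 20 nM camptothecin, exposed to pin-transferred compounds, and grown at 37 °C for at least 48 hr. Viability was read as ATP luminescence.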
# An asterisk follows results filed as active; ? = inconclusive; . = not tested or not shown; [ ] = dose if it differs, or a comment. Shown are actives, neighbours in structure and some others; about 19% of the full set was active somewhere. Unless noted, the call rests on the fitted dose curve; in most records, active means well fitted curve in the direction sought with a large enough effect; inconclusive means small, poorly fitted or top-dose-only effect, or another doubt; inactive means no such curve, though single readings can be large; an effect the other way counts as inactive or inconclusive. Unless noted, on the % scale 0 is the no-effect control and ±100 the full control effect.
SMILES,HT1080 IDH1KD tx,HT1080-NT tox,TDP1 cell noCPT,IL-1B inflam inh,ELG1 repair inh,DT40 TDP1 CPT
Cc1cc(C(=O)Nc2ccncc2)ccc1[N+](=O)[O-],5%,10%,15µM*,-4,1%,?
CCOC(=O)Cn1c(=O)n(C2CCCCC2)c2nc(-c3cccc(C)c3)nc(C(N)=O)c21,.,.,-6%,.,.,?
CCCNC(=S)N1CCC(NC(=O)C2CCCCC2)CC1,1%,11%,?,11,18%,16µM*
O=C1c2cccc3c(O)ccc(c23)C(=O)N1c1ccc(Cl)cc1,-2%,-17%,-26%,45,?,?
CC(=O)c1ccc(NC(=O)CSc2nc(C3CCCC3)nc3c2c(=O)n(C)c(=O)n3C)cc1,.,.,5.2µM*,.,.,5.2µM*
CCOC(=O)c1ccc(NC(=O)Cn2c(=O)cc(C)c3c(C)nn(-c4ccc(CC)cc4)c32)cc1,.,.,-18%,.,.,?
O=C(COC(=O)CNC(=O)c1ccccc1)Nc1ccc(Cl)cn1,6%,6%,-9%,7,-13%,-22%
CCc1ccc(S(=O)(=O)c2nnn3c2nc(Nc2cc(OC)ccc2OC)c2sccc23)cc1,.,.,-11%,.,.,-12%
COc1cc(C=NNC(=O)c2ccccc2-n2cccc2)ccc1O,-30%,?,?,9,-14%,26µM*
CC1(C(=O)NNC(=O)c2ccc([N+](=O)[O-])cc2)CC1(Br)Br (stereo unspecified),-9%,-2%,?,23,-12%,-11%
Cc1ccccc1Nc1c(-c2ccc(Cl)s2)nc2cccc(C)n12,.,.,?,.,.,8.2µM*
COc1ccc(S(=O)(=O)N2CCCCC2)cc1NC(=O)Cc1ccsc1,0%,1%,-4%,9,-10%,4%
CSC1=C(C#N)C(c2ccccc2)C(C(C)=O)=C(C)N1 (stereo unspecified),-3%,3%,-2%,11,6%,1%
COc1ccc(/C=N/NC(=O)CCC(=O)Nc2ccc(Br)cc2)c(OC)c1,?,?,?,-75*,1%,?
COc1cc(SC)ccc1C(=O)Nc1ccc2c(c1)OCO2,?,-30%,8%,-63*,?,-2%
CC(Oc1cccc(Cl)c1)C(=O)Nc1ccncc1 (stereo unspecified),-5%,10%,?,16,?,?
COc1ccc(-c2c(-c3ccsc3)oc3c2C(O)CCC3)cn1 (stereo unspecified),0%,2%,-21%,26,.,-22%
COc1cc(C(=O)OCC(C)=O)ccc1OCc1c(C)noc1C,18µM*,?,?,56,?,?
COc1ccc(NC2CCCN(C(=O)COc3ccc(C(C)=O)cc3)C2)cc1 (stereo unspecified),-1%,-2%,0%,-17,.,-3%
COc1ccc(CCNC(=O)c2ccc(OCC(=O)N3CCOCC3)c(OC)c2)cc1OC,-20%,1%,-28%,-12,-1%,-9%
COCCNC(=O)Cc1ccc(NC(=O)N2CCCCc3ccccc32)cc1,.,.,-10%,.,.,0%
Cc1ccc(C2(c3noc(CN4CCC(c5ccncc5)CC4)n3)CCCC2)cc1,?,?,18µM*,-25,16µM*,13µM*
Cc1ccc(S(=O)(=O)NCCC(=O)N2CCOCC2)cc1C,2%,3%,-2%,16,-3%,-1%
O=C(CSc1ncnc2sc3c(c12)CCCCC3)NCc1ccco1,16µM*,?,9.2µM*,0,-10%,9.2µM*
Cc1c(Cl)cccc1NC(=S)NCC1COc2ccccc2O1 (stereo unspecified),-18%,1%,-29%,-68*,-5%,-22%
SMILES,HT1080 IDH1KD tx,HT1080-NT tox,TDP1 cell noCPT,IL-1B inflam inh,ELG1 repair inh,DT40 TDP1 CPT
CN(C)c1ccc(C=NC2CCc3ccccc32)cc1 (stereo unspecified),.,.,-20%,.,.,-1%
CCOC(=O)c1c(C)[nH]c(C(=O)COC(=O)c2ccc([N+](=O)[O-])o2)c1C,-17%,0%,26µM*,31,17%,16µM*
Cc1cc(OCC(=O)OCC(=O)NCc2ccc3c(c2)OCO3)ccc1Cl,3%,1%,11%,0,?,-4%
Cc1ccc(-c2nn(-c3cccc(F)c3)cc2CN(Cc2nccn2C)C(C)C)o1,?,-20%,?,-96*,?,?
COc1ccc2c(c1)c(C(=O)N/N=C/c1ccc(Br)cc1)c(C)n2C,18µM*,?,10µM*,-22,?,10µM*
CCOC(=O)c1cc(C)n(CC2CCC(C(=O)Nc3cccc(Cl)c3)CC2)c1C (stereo unspecified),.,.,16µM*,.,.,?
COc1ccc(NC(=O)c2cc(C3CCCCN3C(=O)CCCc3ccccc3)on2)c(C)c1 (stereo unspecified),7%,6%,-90%,2,.,0.73µM*
Fc1ccc(NC(=S)N2CCCN(c3ccc(C(F)(F)F)cn3)CC2)c(F)c1,?,23µM*,18µM*,-19,?,16µM*
NC(=O)c1cc(C(=O)c2ccc(Cl)cc2)c[nH]1,3%,1%,?,-17,?,-17%
COc1cc(OC)cc(-c2cc3nc(C)c(CCC(=O)NCc4ccccc4)c(C)n3n2)c1,-17%,-19%,18µM*,?,21µM*,?
COc1ccc(C2c3[nH]c4ccccc4c3CC3C(=O)N(CCc4ccc(OC)c(OC)c4)CC(=O)N32)cc1 (stereo unspecified),.,.,-12%[9.04 µM],.,.,4%[9.04 µM]
Clc1ccc2nc(-c3ccc(Cl)nc3)[nH]c2c1,-29%,-16%,?,-68*,?,?
O=C(NC(c1ccc(-c2ccccc2)cc1)c1cnccn1)C1CCN(Cc2ccc3c(c2)OCO3)CC1 (stereo unspecified),10µM*,13µM*,5.2µM*,-26,.,5.8µM*
COC(=O)c1ccc(/C=C2\Oc3ccccc3NC2=O)cc1,6%,8%,3%,-53*,?,-13%
CSCCOC(=O)C1=C(C)Nc2ccc(C)cc2S1,-9%,-8%,16µM*,?,-11%,21µM*
COCCCn1c(=O)c2sccc2n(Cc2cccc(C)c2)c1=O,-1%,3%,?,8,?,?
